# Measurements reported in PubChem BioAssay AID1159580 (chemical genetic matrix, 2015).
# Several values for one entry are separate records, joined by “and”; a condition that tells them apart may be missing. Equal entries are not always repeated. Among all 5,500 compounds or so, about 2,000 (36%) were called active. Another 18% or so got no clear call; they are omitted. This is one part of the list. A number with no mark means an inactive call. Rule as the data show it: active = normalized growth mostly below about 0.91 (no sharp cut-off); inconclusive = no clear call, values can overlap the other calls; inactive = mostly above about 0.92.
# Assay: chemical genetic growth profiling, strain panel (AID 1159580);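 also: tested at 20 µM; growth read once vehicle control cultures reached saturation at 30 °C; 1 = growth at the plate median or of vehicle wells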
# Details: S. cerevisiae deletion strains, growth OD
structure (smiles),measurement,setting,value
C#C[C@]1(O)CCC2C3CCC4=CC(=O)CC[C@@H]4C3CC[C@@]21CC (some centres undefined),normalized growth,"locus YAL021C, strain ccr4, stronger effect = lower value",0.986
same,normalized growth,"locus YAL026C, strain drs2, stronger effect = lower value",0.972
same,normalized growth,"locus YAL030W, strain snc1, stronger effect = lower value",1
same,normalized growth,"locus YBL061C, strain skt5, stronger effect = lower value",0.987
same,normalized growth,"locus YBR009C, strain hhf1, stronger effect = lower value",0.985
same,normalized growth,"locus YBR021W, strain FUR4, stronger effect = lower value",1
same,normalized growth,"locus YBR023C, strain chs3, stronger effect = lower value",0.983
same,normalized growth,"locus YBR171W, strain sec66, stronger effect = lower value",0.992
same,normalized growth,"locus YBR229C, strain ROT2, stronger effect = lower value",0.984
same,normalized growth,"locus YBR231C, strain swc5, stronger effect = lower value",1.01
same,normalized growth,"locus YBR279W, strain paf1, stronger effect = lower value",0.998
same,normalized growth,"locus YCL011C, strain gbp2, stronger effect = lower value",1
same,normalized growth,"locus YCL016C, strain dcc1, stronger effect = lower value",0.988
same,normalized growth,"locus YCL029C, strain bik1, stronger effect = lower value",0.981
same,normalized growth,"locus YCL061C, strain MRC1, stronger effect = lower value",0.991
same,normalized growth,"locus YCL069W, strain vba3, stronger effect = lower value",0.995
same,normalized growth,"locus YCR088W, strain abp1, stronger effect = lower value",0.999
same,normalized growth,"locus YDL005C, strain med2, stronger effect = lower value",0.987
same,normalized growth,"locus YDL035C, strain GPR1, stronger effect = lower value",0.979
same,normalized growth,"locus YDL040C, strain nat1, stronger effect = lower value",0.99
same,normalized growth,"locus YDL074C, strain BRE1, stronger effect = lower value",1.04
same,normalized growth,"locus YDL101C, strain DUN1, stronger effect = lower value",0.987
same,normalized growth,"locus YDL134C, strain PPH21, stronger effect = lower value",0.974
same,normalized growth,"locus YDL185W, strain tfp1, stronger effect = lower value",0.982
same,normalized growth,"locus YDL192W, strain arf1, stronger effect = lower value",0.986
same,normalized growth,"locus YDR001C, strain nth1, stronger effect = lower value",1
same,normalized growth,"locus YDR069C, strain doa4, stronger effect = lower value",0.979
same,normalized growth,"locus YDR101C, strain arx1, stronger effect = lower value",0.988
same,normalized growth,"locus YDR137W, strain rgp1, stronger effect = lower value",0.82 (active)
same,normalized growth,"locus YDR150W, strain NUM1, stronger effect = lower value",1.01
same,normalized growth,"locus YDR159W, strain sac3, stronger effect = lower value",0.978
same,normalized growth,"locus YDR162C, strain NBP2, stronger effect = lower value",0.997
same,normalized growth,"locus YDR195W, strain ref2",1.05
same,normalized growth,"locus YDR297W, strain sur2, stronger effect = lower value",0.993
same,normalized growth,"locus YDR318W, strain mcm21, stronger effect = lower value",0.976
same,normalized growth,"locus YDR334W, strain swr1, stronger effect = lower value",1.01
same,normalized growth,"locus YDR335W, strain msn5, stronger effect = lower value",1
same,normalized growth,"locus YDR388W, stronger effect = lower value",0.992
same,normalized growth,"locus YDR392W, strain spt3, stronger effect = lower value",0.828
same,normalized growth,"locus YDR502C, strain sam2, stronger effect = lower value",0.984
same,normalized growth,"locus YEL003W, strain gim4, stronger effect = lower value",0.967
same,normalized growth,"locus YEL037C, strain rad23, stronger effect = lower value",0.983
same,normalized growth,"locus YEL061C, strain CIN8 (second series), stronger effect = lower value",1
same,normalized growth,"locus YEL061C, strain CIN8, stronger effect = lower value",1.01
same,normalized growth,"locus YER015W, strain faa2, stronger effect = lower value",1.01
same,normalized growth,"locus YER016W, strain bim1, stronger effect = lower value",0.993
same,normalized growth,"locus YER110C, stronger effect = lower value",0.999
same,normalized growth,"locus YER111C, strain swi4, stronger effect = lower value",0.997
same,normalized growth,"locus YER155C, strain BEM2 (second series), stronger effect = lower value",0.997
same,normalized growth,"locus YER155C, strain BEM2, stronger effect = lower value",0.99
same,normalized growth,"locus YER167W, strain BCK2, stronger effect = lower value",0.991
same,normalized growth,"locus YFR010W, strain ubp6, stronger effect = lower value",0.991
same,normalized growth,"locus YGL078C, strain dbp3, stronger effect = lower value",0.989
same,normalized growth,"locus YGL086W, strain mad1, stronger effect = lower value",1
same,normalized growth,"locus YGL167C, strain pmr1, stronger effect = lower value",0.995
same,normalized growth,"locus YGL173C, strain kem1, stronger effect = lower value",0.979
same,normalized growth,"locus YGL227W, strain vid30, stronger effect = lower value",1.01
same,normalized growth,"locus YGL240W, strain doc1, stronger effect = lower value",0.991
same,normalized growth,"locus YGL248W, strain PDE1, stronger effect = lower value",0.993
same,normalized growth,"locus YGL253W, strain hxk2, stronger effect = lower value",0.995
same,normalized growth,"locus YGR135W, strain pre9, stronger effect = lower value",0.975
same,normalized growth,"locus YGR229C, strain SMI1, stronger effect = lower value",1.01
same,normalized growth,"locus YGR252W, strain gcn5, stronger effect = lower value",1.06
same,normalized growth,"locus YHR013C, strain ard1, stronger effect = lower value",1.01
same,normalized growth,"locus YHR027C, strain rpn1, stronger effect = lower value",1.01
same,normalized growth,"locus YHR030C, strain SLT2, stronger effect = lower value",0.995 and 0.955
same,normalized growth,"locus YHR079C, strain IRE1 (second series), stronger effect = lower value",0.979
same,normalized growth,"locus YHR079C, strain IRE1, stronger effect = lower value",0.955
same,normalized growth,"locus YHR094C, strain hxt1, stronger effect = lower value",1
same,normalized growth,"locus YHR129C, strain ARP1, stronger effect = lower value",0.996
same,normalized growth,"locus YHR142W, strain chs7, stronger effect = lower value",0.997
same,normalized growth,"locus YHR200W, strain rpn10, stronger effect = lower value",0.984
same,normalized growth,"locus YIL066C, strain RNR3, stronger effect = lower value",0.995
same,normalized growth,"locus YIL073C, strain SPO22, stronger effect = lower value",0.944
same,normalized growth,"locus YIL125W, strain kgd1, stronger effect = lower value",0.998
same,normalized growth,"locus YIR030C, strain dcg1, stronger effect = lower value",0.982
same,normalized growth,"locus YJL092W, strain hpr5, stronger effect = lower value",0.998
same,normalized growth,"locus YJL095W, strain BCK1 (second series), stronger effect = lower value",1.01
same,normalized growth,"locus YJL095W, strain BCK1, stronger effect = lower value",0.988 and 0.951
same,normalized growth,"locus YJL115W, strain asf1, stronger effect = lower value",1
same,normalized growth,"locus YJL129C, strain trk1, stronger effect = lower value",0.986
same,normalized growth,"locus YJL134W, strain LCB3, stronger effect = lower value",0.995
same,normalized growth,"locus YJL154C, strain vps35, stronger effect = lower value",0.993
same,normalized growth,"locus YJL164C, strain tpk1, stronger effect = lower value",0.988
same,normalized growth,"locus YJL166W, strain qcr8, stronger effect = lower value",0.991
same,normalized growth,"locus YJL168C, strain set2, stronger effect = lower value",0.99
same,normalized growth,"locus YJL187C, strain SWE1 (second series), stronger effect = lower value",0.988
same,normalized growth,"locus YJL187C, strain SWE1, stronger effect = lower value",0.997
same,normalized growth,"locus YJR043C, strain POL32, stronger effect = lower value",1.01
